Assay outcomes (PubChem)
A selection: hits, their analogues and other compounds. The true share with any hit is near 2.8%.
Pol iota inh – blocks human DNA polymerase iota activity; 1% of 390,000 active; Potency, µM (titrated, usually from 115 µM), for the others: at the top dose activity, negative = inhibition, usual class: inhibitors; Q9UNA4; AID 588590; Pol iota fluorescent replication assay, 10 min; note: potency is the fitted concentration of half-maximal effect
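Fluorescent replication assay read twice, at 0 min and 10 min after adding 50 nM (final) substrate. Enzyme (10 nM) and compounds were first incubated 15 min at room temperature; enzyme-free buffer wells were negative controls.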
Pol eta inh – inhibitors of human DNA polymerase eta | Q9Y253 | recombinant Pol eta, fluorescent DNA replication assay | Potency, µM (highest dose often 114 µM), for the others: at the top dose activity change, negative = inhibition, most hits filed as inhibitors | 1.2% of 390,000 active; note: potency is the fitted concentration of half-maximal effect; % is set by controls: 0 for no effect and ±100 for the full control effect
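Fluorescent replication assay: 50 nM final substrate added after a 15 min room-temperature compound preincubation with 10 nM enzyme. Signal taken at 0 min and again at 10 min.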
PI4K2A inh – blocks human PI4K2A kinase activity; AID 1346378; purified PI4K2A, ADP-Glo luminescence, 1 h; hits give low values; 0.13% of 420,000 active; activity change, negative = inhibition, % at 76.9 µM; Q9BTU6; in the data active = activity change below about -50%; inconclusive = mostly about -30% to -49%;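 note: -100% = wells without enzyme as full effect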
Target sequence (Q9BTU6 whole entry, looked up): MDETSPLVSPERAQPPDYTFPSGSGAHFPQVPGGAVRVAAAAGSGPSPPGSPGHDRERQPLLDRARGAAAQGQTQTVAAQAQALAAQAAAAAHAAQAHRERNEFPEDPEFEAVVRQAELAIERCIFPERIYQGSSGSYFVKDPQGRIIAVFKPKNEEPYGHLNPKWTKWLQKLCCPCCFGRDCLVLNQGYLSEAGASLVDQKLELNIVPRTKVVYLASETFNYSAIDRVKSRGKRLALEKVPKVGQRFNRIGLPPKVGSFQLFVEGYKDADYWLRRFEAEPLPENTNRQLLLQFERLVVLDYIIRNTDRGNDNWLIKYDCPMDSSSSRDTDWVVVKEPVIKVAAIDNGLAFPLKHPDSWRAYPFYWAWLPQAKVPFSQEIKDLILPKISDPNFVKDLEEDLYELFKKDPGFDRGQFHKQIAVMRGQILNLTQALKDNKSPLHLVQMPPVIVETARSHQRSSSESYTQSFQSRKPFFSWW
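Compounds are screened against recombinant PI4K2A using PI as substrate and ATP, the latter dispensed at 300 microM. Reactions run one hour at ambient temperature before ADP-Glo detection; full inhibition defined by wells lacking enzyme.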
Pol kappa inh – DNA polymerase kappa (human) inhibition; Q9UBT6; purified Pol kappa, fluorescent DNA synthesis assay, 10 min; Potency, µM (series often up to 107 µM), for inactives: at the top dose activity, negative = inhibition, usual class: inhibitors; 0.53% of 400,000 active; note: potency is the fitted concentration of half-maximal effect; % is set by controls: 0 for no effect and ±100 for the full control effect
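Readout: fluorescence, taken kinetically at 0 and 10 min. Conditions: 10 nM Pol kappa, 15 min RT compound preincubation, 50 nM substrate final. Controls: enzyme-free buffer wells.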
PI5P4Ka inh – PI5P4K alpha (human) kinase inhibition | PI5P4Kalpha enzyme, ADP-Glo luminescence, 60 min; hits give low values | max response, % | 1.2% of 330,000 active | AID 652105; active = max response of -50% or lower; inconclusive = between -30% and -50%; inactive = -30% or higher; note: value at the top dose of about 77 µM; % is set by controls: 0 for no effect and ±100 for the full control effect
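Quantitative HTS of the MLSMR library against PI5P4Kalpha with substrate. ATP added last at 5 microM final; room temperature, 60 minutes. Remaining ATP depleted, ADP converted and read as luminescence.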
POLB inh – inhibitors of human DNA polymerase beta; P06746; Pol beta primer extension/strand displacement, fluorescence kinetic; Potency, µM (highest dose often 114 µM), for the others: at the highest dose activity change, negative = inhibition, most hits filed as inhibitors; 1.3% of 340,000 active; note: potency is the fitted concentration of half-maximal effect; % is set by controls: 0 for no effect and ±100 for the full control effect
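Reaction started by 50 nM substrate onto compound-treated Pol beta (10 nM, 15 min preincubation, room temperature); plates read at 0 min and 10 min. Normalized concentration-effect data fitted by four-parameter Hill equation.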
An asterisk follows results filed as active; ! = not confirmed by another sample; [ ] = remark or other dose. Unless noted, calls come from the whole dose curve; as a rule, active = well fitted inhibition curve with a large enough effect; inconclusive = small, poorly fitted or top-dose-only effect, or another doubt; inactive = no such curve, though single readings can be large or run the other way.

For Cn1c(SCC(=O)c2cc(Cl)c(Cl)s2)nnc1-c1ccco1 the results were Pol iota inh 16µM*, Pol eta inh inconclusive, PI4K2A inh -6, Pol kappa inh 32µM*, PI5P4Ka inh -24 and POLB inh 20µM*.
`Cc1cc(C)c2nc(Cl)c(CN(Cc3ccco3)C(=O)Nc3ccccc3C)cc2c1` gave Pol iota inh 89µM*, Pol eta inh -7%, PI4K2A inh 1, Pol kappa inh -8% and POLB inh 1%.
For Cc1ccoc1C(=O)NCCNC(=O)c1occc1C the results were Pol iota inh inconclusive, Pol eta inh -10%, PI4K2A inh 2, Pol kappa inh 0% and PI5P4Ka inh 1.
Cc1ccc2nc(-c3ccc(NC(=O)CN4CCN(C(=O)c5ccco5)CC4)cc3)sc2c1 was read as Pol iota inh 28µM*, Pol eta inh 79µM*, PI4K2A inh -2, Pol kappa inh 45µM* and POLB inh 32µM*.
For Nc1ccc2nc(-c3ccccc3)sc2c1 the results were Pol iota inh -5%, Pol eta inh -9%, PI4K2A inh -55*, Pol kappa inh -20%, PI5P4Ka inh -1 and POLB inh 12%.
Screening O=C(CCCl)NCCc1ccccc1 returned PI4K2A inh 4.
For COc1cc(/C=C2/C(=N)N3OC(C)=CC3=NC2=O)ccc1OC(=O)c1ccco1 the results were Pol iota inh 25%, Pol eta inh 3%, PI4K2A inh 9, Pol kappa inh -19%, PI5P4Ka inh -12 and POLB inh -12%.
For COc1cccc(C(=O)NNC(=O)C(=O)Nc2ccc(C)c(Cl)c2)c1 the results were Pol iota inh 7%, Pol eta inh -12%, PI4K2A inh 1, Pol kappa inh -13%, PI5P4Ka inh 8 and POLB inh 79µM*.
Screening CN1CCN(C2=C(Cl)C(=O)N(C3CCCCC3)C2=O)CC1 returned Pol iota inh -1%, Pol eta inh -12%, PI4K2A inh 2, Pol kappa inh 2% and POLB inh 6%.
For CC(C)C[C@H](NC1(C(=O)NC2CCCCC2)CCN(C(=O)OC(C)(C)C)CC1)C(=O)NCCc1c[nH]c2ccccc12 the results were PI4K2A inh -2.
CCC(=O)Oc1ccc(C(=O)Nc2ccc3c(c2)OCO3)cc1 was read as Pol iota inh 93%, Pol eta inh -15%, PI4K2A inh -14, Pol kappa inh -12%, PI5P4Ka inh -14 and POLB inh 2%.
Screening COc1cccc(-c2cc(NC=O)c3ncc(-c4ccc(C(C)=O)cc4)n3c2)c1 returned PI4K2A inh -1 and PI5P4Ka inh -68*.
C[c-]1[c-](C)[c-](C)[c-](C)[c-]1C.[Fe].c1cc2nccc(N3CCCC3)[c-]2c1 (stereo not drawn) was read as Pol iota inh 10µM*!, Pol eta inh 20µM*!, PI4K2A inh -16, Pol kappa inh inconclusive, PI5P4Ka inh inconclusive and POLB inh 4.5µM*!.
`Cc1ccc(C)c(OCCn2ccnc2)c1` gave Pol iota inh 40µM*, Pol eta inh 32µM*, PI4K2A inh 7, Pol kappa inh 79µM*, PI5P4Ka inh -4 and POLB inh 10µM*.
For COc1ccc(NC(=S)NNC(=S)Nc2cccc(C(F)(F)F)c2)cc1 the results were Pol iota inh 13%, Pol eta inh 0%, PI4K2A inh 2, Pol kappa inh -16%, PI5P4Ka inh -78* and POLB inh -11%.
For Cc1ccc2occ(C3NC(C(=O)O)CS3)c(=O)c2c1 (stereo not drawn) the results were Pol iota inh -3%, Pol eta inh -19%, PI4K2A inh 0, Pol kappa inh -8%, PI5P4Ka inh -1 and POLB inh 16%.
CCC(=O)N/N=C/c1ccc(-c2ccc([N+](=O)[O-])cc2)o1 was read as Pol iota inh -6%, Pol eta inh -8%, PI4K2A inh 0, Pol kappa inh -8%, PI5P4Ka inh -9 and POLB inh inconclusive.
O=C(CN1C(=O)S/C(=C\c2ccc(C(=O)O)cc2)C1=O)Nc1ccccc1 was read as Pol iota inh -19%, Pol eta inh -3%, PI4K2A inh 0, Pol kappa inh -8%, PI5P4Ka inh -2 and POLB inh -1%.
`CS(=O)(=O)CCC(C(=O)Nc1cccc(C(F)(F)F)c1)N1Cc2ccccc2C1=O` (stereo not drawn) gave Pol iota inh 8%, Pol eta inh -15%, PI4K2A inh -8, Pol kappa inh -17% and POLB inh -14%.
`Cc1no[n+]([O-])c1COc1cccc(/C=N/Nc2nncn2N)c1` gave Pol iota inh 20µM*, Pol eta inh -17%, PI4K2A inh inconclusive, Pol kappa inh -11%, PI5P4Ka inh -15 and POLB inh inconclusive.
COc1ccccc1-n1cnnc1SCC(=O)c1c[nH]c2ccccc12 was read as Pol iota inh 47%, Pol eta inh -10%, PI4K2A inh 1, Pol kappa inh 3%[60.1 µM], PI5P4Ka inh -56* and POLB inh -2%.
Cc1ccccc1S(=O)(=O)N(C)C[C@@H]1OCc2ccccc2-c2c(n(C)c3ccccc23)C(=O)N([C@H](C)CO)C[C@@H]1C was read as Pol eta inh -24%, PI4K2A inh 1 and PI5P4Ka inh 4.
CCOC(=O)c1csc(NC(=O)C2CCCN(S(=O)(=O)c3cc(OC)ccc3OC)C2)n1 (stereo not drawn) was read as PI4K2A inh -3.
`O=C(c1cccs1)c1no[n+]([O-])c1C(=O)c1cccs1` gave Pol iota inh 25µM*, Pol eta inh -13%, PI4K2A inh -1, Pol kappa inh -5%, PI5P4Ka inh -6 and POLB inh 4%.
`O=C(Cc1ccc(-n2cccc2)cc1)N1CCc2ccccc21` gave Pol iota inh inconclusive, Pol eta inh inconclusive, PI4K2A inh -2, Pol kappa inh -35%, PI5P4Ka inh -23 and POLB inh 22µM*.
Screening COc1ccc(/C=C/c2cnccn2)cc1OC returned Pol iota inh 8% and Pol kappa inh -25%.
`Cc1cccc(Cn2c(=O)n(Cc3ccc4c(c3)OCO4)c(=O)c3oc4ccccc4c32)c1` gave Pol iota inh 2%, Pol eta inh -14%, PI4K2A inh -4, Pol kappa inh -6% and POLB inh 0%.
CNC(=S)N/N=C(\C)c1ccc2c(c1)OCCO2 was read as Pol iota inh 18%, Pol eta inh -19%, PI4K2A inh -5, Pol kappa inh -5%, PI5P4Ka inh -76* and POLB inh 0%.
Screening CC(=O)N1CCN(C(=O)c2cccc(S(=O)(=O)N3c4ccccc4CC3C)c2)CC1 (stereo not drawn) returned Pol iota inh inconclusive, Pol eta inh -10%, PI4K2A inh -12, Pol kappa inh -17% and PI5P4Ka inh 5.
